In PubChem BioAssay AID1347056 (Sanford-Burnham Center for Chemical Genomics, 2019):
The whole screen tested about 360,000 compounds, of which about 3,600 (1%) were called active.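 The calls were made as follows: active = compounds whose plate-normalised and pattern-corrected inhibition of the luciferase reporter signal at the single screening dose is 50% or more; inactive = the rest.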 What follows is part of a selection rich in actives, with near analogues and random picks from the rest.

Assay: inhibitors of TROY-driven NF-kB signaling, primary screen, Q293 LMP1-TROYcd cells, NF-kB luciferase, uHTS (AID 1347056)
Settings: Q293 LMP1-TROYcd NF-kB luciferase reporter, 4 h; at 10 µM; hits give high values

inhibition, active:
O=C(CN1CCN(C2CCS(=O)(=O)C2)CC1)N1N=C(c2ccc(Cl)cc2)CC1c1ccco1 (stereo not drawn) 58.2%
COc1cccc2c(C)c(C(=O)O)[nH]c12 74.3%
CCOC(=O)C(=Cc1ccccc1)C(=O)c1ccccc1 55%
CC(=O)Nc1cccc(-c2cc(NC(C)=O)c3ncc(-c4ccccc4)n3c2)c1 80.3%
CC[C@@H]1Cc2cc(O)ccc2C2=C1c1ccc(O)cc1C[C@H]2CC 59.9%
Cc1ccc(Cc2c(-c3ccc(C)cc3)nc3c4ccccc4ccn23)cc1 54.4%
COc1cc2c(cc1OC)C(C)N(S(=O)(=O)c1cnc(Cl)c(Cl)c1)CC2 (stereo not drawn) 62.8%
O=C(/C=C/c1ccc(Cl)c([N+](=O)[O-])c1)c1cccnc1 64.6%
O=C(CSC(=S)N1CCOCC1)c1ccccc1 50.2%
Cc1ccc2nc(-c3ccc(NC(=O)c4cccnc4)cc3)oc2c1 50.8%
Cc1nnc(SC(C(=O)Nc2cc(Cl)cc(Cl)c2)c2ccccc2)[nH]c1=O (stereo not drawn) 54.4%
COc1ccc(-n2nnnc2-c2nc3ccccc3s2)cc1 73%

inhibition, inactive:
CCOC(=O)C1CCCN(C(=O)Cn2ncc3c(=O)oc4ccc(C)cc4c32)C1 (stereo not drawn) 1.47%
COc1ccc(N(CC(=O)NC(C)(C)C)C(=O)c2ccco2)cc1 -5.86%
Nc1nc(SCC(=O)Nc2cc(C(F)(F)F)ccc2Cl)[nH]c(=O)c1NC(=O)c1ccco1 -8.07%
CCN(CC)C(=O)c1nc[nH]c1C(=O)N(C)Cc1ccccc1 -9.82%
O=c1ccc2cc(S(=O)(=O)NCCCc3ccccc3)ccc2[nH]1 -7.06%
CCN(C(=O)CSc1nnc(-c2ccncc2)o1)c1ccccc1 2.98%
COc1ccc(N2CC(C)Cn3c2nc2c3c(=O)n(Cc3ccccc3F)c(=O)n2C)c(OC)c1 (stereo not drawn) 24.4%
CCOC(=O)c1cnc(COc2ccccc2Cl)[nH]c1=O -7.4%
O=C(Nc1ccc(-n2ccnc2P(=O)(O)c2ccccc2)cc1)c1ccccc1Br -20.5%
O=C(NCCC1CCCCN1S(=O)(=O)c1cccs1)C(=O)Nc1ccc(F)cc1F (stereo not drawn) 1.77%
O=C(COc1ccc2c3c(c(=O)oc2c1)CCC3)NC1CCCCC1 -1.91%
O=C(Cc1coc2ccc3ccccc3c12)NCc1cccs1 -38.6%
Cc1ccc(S(=O)(=O)N(CC(O)CN2C(=O)NC(C)(C)C2=O)c2cccc([N+](=O)[O-])c2)cc1 (stereo not drawn) 4.48%
Cc1cccc(-c2nnc(SCC(=O)O)n2Cc2ccccc2)c1 -6.32%
NC1=NC(=O)S/C1=C\c1ccc(O)cc1 -17.8%
COc1ccc(-c2c(C)cc3oc(=O)cc(-c4ccccc4)c3c2C)cc1OC 1.76%
CCOC(=O)c1c(C)[nH]c(C)c1C(=O)CSc1nc(N)cc(N)n1 4.52%
COc1cccc(-c2cc3nc(NCc4ccccc4OC)n(C)c(=O)c3s2)c1 -20.1%
COc1ccc(CCNC(=O)c2ccccc2-c2ccccc2C(=O)O)cc1OC -8%
O=C(O)CSCC(=O)Nc1ccc(C(F)(F)F)cc1 5.82%
CCOC(=O)CCCNC(=O)CN1C(=O)NC(CCc2ccccc2)C1=O (stereo not drawn) -5.07%
CC(=O)c1cc(NC(=O)c2ccccc2)c(=O)oc1/C=C/N(C)C 7.35%
COCCN1C(=O)c2oc3c(C)cc(C)cc3c(=O)c2C1c1cccc(O)c1 (stereo not drawn) 1.51%
O=c1[nH][nH]c(C(F)(F)F)c1C=NCc1ccccc1Cl -4.3%
CCCCC[C@H]1CN(C2CCCCC2)C(=O)[C@@H]1CC(=O)NCc1ccc(OC)cc1 14.9%
N#Cc1ccccc1NC(=O)COc1c(Br)cc(Br)c2cccnc12 4.34%
COC(=O)C1=C(C)N=C2SC(C)C(=O)N2C1/C=C/c1ccccc1 (stereo not drawn) 0.14%
O=C(NCc1ccccc1CN1CCCC1)C1CCN(S(=O)(=O)c2ccc(Cl)cc2)CC1 4.08%
O=C(Nc1ccccc1Cl)c1ccccc1S(=O)(=O)c1ccccc1[N+](=O)[O-] -26.1%
O=C(COC(=O)Cn1[nH]c(=O)c2ccccc2c1=O)Nc1c(Cl)cccc1C(F)(F)F -7.36%
CC(Oc1ccc(Br)cc1)C(=O)NCC(c1ccco1)N1CCCCC1 (stereo not drawn) 7.2%
COc1ccc(OC)c(C(=O)NC2CCCc3c2cnn3-c2cc(C)cc(C)c2)c1 (stereo not drawn) -13.7%
COc1ccc(-c2noc(CNC(=O)C(C)Oc3ccccc3)n2)cc1 (stereo not drawn) -22.8%
COC(=O)c1c(C)[nH]c(C(=O)/C=C/c2ccc(Cl)cc2)c1C -12.1%
COC(=O)CNC(=O)c1ccc(OC2CCN(C(=O)C3CC3)CC2)cc1 2.78%
CC(C)(CNC(=O)CNC(=O)C1CCCCC1)N1CCOCC1 6.69%
COC(=O)[C@@]1(Sc2ccc(C)cc2)CC(=O)N(c2cccc(SC)c2)[C@@H]1c1ccccc1 -0.08%
O=C(Nc1ccc(Cl)cc1)/C(=C1\CCCN1)[N+](=O)[O-] -75.7%
CCOC(=O)CCC(NC(=O)c1ccc(CNc2nc3cc(C(F)(F)F)ccc3nc2C(=O)OCC)cc1)C(=O)OCC (stereo not drawn) -25.2%
O=C(Cn1c(NCCO)nc2ccccc21)c1ccc(Cl)cc1Cl 22.3%
CC(C)(C)c1ccc(S(=O)(=O)N2CCN(C(=O)c3ccc4c(c3)C(=O)N(Cc3ccncc3)C4=O)CC2)cc1 1.2%
CCc1ccc(C(CNc2nc(C(F)(F)F)nc3ccccc23)N(C)C)cc1 (stereo not drawn) 4.28%
CC(NC(=S)Nc1ccc(OC(F)F)cc1)c1ccc(F)cc1 (stereo not drawn) -5.08%
CC(=O)Nc1nc2c(s1)C(=O)NCC(C)(C)C2 16.5%
CCOC(=O)c1ccc(NC(=S)N2CCN(c3ccccn3)CC2)cc1 -15.3%
COc1ccc(NC(=O)C2C3CCC(O3)C2C(=O)O)cc1OC (stereo not drawn) 8.24%
